{"source": "the supplement of paper PMC11417369", "note": "In all, about 25,000 sequences were measured (“ln(normalized median fluorescence intensity)”: median about 9.3, highest 2% from about 10 on). This excerpt belongs to a sample that is enriched for the highest values."}
{"test_system": "PF3D7_0420300 AP2 domain 1 (GST-tagged)", "experiment": "gcPBM binding intensity (ln(normalized median fluorescence intensity)); higher = stronger DNA binding", "procedure,_shortened": "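In this array assay, P. falciparum DNA-binding domains with a GST tag, expressed in E. coli, were applied for 1 h to primer-extended double-stranded 36-bp intergenic genomic probes and negative controls on an Agilent 4 × 180k array. Bound protein was visualised with Alexa488 anti-GST antibody at 488 nm. Binding intensity is the highest Masliner-normalised natural-log median intensity across replicate spots of either probe orientation.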"}
{"sequence": "ATTAAATATATTTTGCGTACACAAAAAAATACGTTC [XGTACX_site3862]", "gcPBM binding intensity (ln)": 9.15}
{"sequence": "GCTTATAAAGGCAGAAGTACTGTATTCCTATATATA [XGTACX_site8865]", "gcPBM binding intensity (ln)": 9.22}
{"sequence": "CGCATACACGGACACACACACACATATATATATATA [CACACA_site4520]", "gcPBM binding intensity (ln)": 10.1}
{"sequence": "AGAAAAAAACAACATGCACACGCACCCACAAAAAAA [CACACA_site7908]", "gcPBM binding intensity (ln)": 9.71}
{"sequence": "TAATTTTTAATTGTAGCATGCAGTATTTTTAAATAT [TGCATGCA_site140]", "gcPBM binding intensity (ln)": 8.97}
{"sequence": "TGTGCCCAAAATTATGCACACACCTAAAATTAATTT [CACACA_site2914]", "gcPBM binding intensity (ln)": 9.42}
{"sequence": "TATATATAAAAATATACACACACAAATGTATATATA [CACACA_site7956]", "gcPBM binding intensity (ln)": 9.54}
{"sequence": "TGCAACAAAATAAACACACACACACCCCCACAAAAA [CACACA_site3388]", "gcPBM binding intensity (ln)": 10.3}
{"sequence": "CACTAAAAGAAACACACACACACACCCATATATATA [CACACA_site4151]", "gcPBM binding intensity (ln)": 10.2}
{"sequence": "AATAAAAAAGAATATACACACATAAATATAAAATAT [CACACA_site683]", "gcPBM binding intensity (ln)": 9.9}
{"sequence": "AAAATTAAAAATAACACACACATATATATATTTATA [CACACA_site2776]", "gcPBM binding intensity (ln)": 9.84}
{"sequence": "TATTTATATTTATATACACACATATATACCTATATA [CACACA_site7820]", "gcPBM binding intensity (ln)": 9.48}
{"sequence": "AAAAAAAAAAAAAAAACACACAGAACAATATATAAA [CACACA_site4698]", "gcPBM binding intensity (ln)": 9.76}
{"sequence": "ATCTTATATGATCACACACACACGCACAAAACAGAA [CACACA_site4913]", "gcPBM binding intensity (ln)": 10.1}
{"sequence": "AAAAGAGAAATGGGCACACACACACCCATTATATAT [CACACA_site1530]", "gcPBM binding intensity (ln)": 9.88}
{"sequence": "TAATAATAGAGACACACACACATAGACATATAAATA [CACACA_site6729]", "gcPBM binding intensity (ln)": 10.2}
{"sequence": "TAAAAGTTGAAGCACACACACAAAAGAAATACAATA [CACACA_site6649]", "gcPBM binding intensity (ln)": 10.1}
{"sequence": "TATATATATATATATGCATGTACATATATTTGTTAT [TGCATGCA_site379]", "gcPBM binding intensity (ln)": 9.57}
{"sequence": "AATATAAAAATATAAAAACACACGTAAAAAAATTTA [CACACA_site3399]", "gcPBM binding intensity (ln)": 9.73}
{"sequence": "ATTTAGAAAAAATATACACACAGCCTAAACATGCAT [CACACA_site4067]", "gcPBM binding intensity (ln)": 9.64}
{"sequence": "GATAATTACGGACACACACACACACGCACAACTAAA [CACACA_site7254]", "gcPBM binding intensity (ln)": 10.3}
{"sequence": "CAAAAGGATAGGCACACACACACACCGATATATATA [CACACA_site8685]", "gcPBM binding intensity (ln)": 10.2}
{"sequence": "ATAGAAGCTGTTGACGAAGAAAAAAAAAAAAAAAAA [CACACA_negctrl_site110]", "gcPBM binding intensity (ln)": 8.56}
{"sequence": "TATAGAAGCGTTCACACACACACATACATACCCATA [CACACA_site4915]", "gcPBM binding intensity (ln)": 10.3}
{"sequence": "TATACATACACATACACACATACACCCATACACATA [CACACA_site1746]", "gcPBM binding intensity (ln)": 9.93}
{"sequence": "TAAAAAATAAAAATTGCACACTAAAAAATTACGCAC [CACACA_site9129]", "gcPBM binding intensity (ln)": 9.48}
{"sequence": "TACATACACAAATACACACACAAATACATACACAAA [CACACA_site704]", "gcPBM binding intensity (ln)": 10.1}
{"sequence": "AACACGCGCAGACACACACACACACCCACATATATA [CACACA_site2205]", "gcPBM binding intensity (ln)": 10.2}
{"sequence": "AAAAAAAAAAAAAAAACACACACATATATATATATA [CACACA_site8571]", "gcPBM binding intensity (ln)": 9.51}
{"sequence": "TATATATATTGTTATTGTACACAAATATAGGAAATA [XGTACX_site7110]", "gcPBM binding intensity (ln)": 9.23}
{"sequence": "TAAATTAAAAAACACACACACAAAAAAAAAAAAAAA [CACACA_site2263]", "gcPBM binding intensity (ln)": 10}
{"sequence": "ATAAAGCACACCGACACACACATATATATATATATA [CACACA_site1047]", "gcPBM binding intensity (ln)": 9.8}
{"sequence": "TACACGCATAGACACACACACACACGCATATAAATA [CACACA_site6446]", "gcPBM binding intensity (ln)": 10.3}
{"sequence": "TTTTTAAAAAAAAATAGAGAGTCAAAGTATGTGGCG [CACACA_negctrl_site194]", "gcPBM binding intensity (ln)": 9.32}
{"sequence": "TTATTAATTATATATAGTACACATTTCACAGATGGG [XGTACX_site2349]", "gcPBM binding intensity (ln)": 9.2}
{"sequence": "CATATATATTTGTTCACACACACACCCAAAAAAAAA [CACACA_site2476]", "gcPBM binding intensity (ln)": 9.99}
{"sequence": "TATTTACACAAAATAAAATATATTATATATATATAT [TGCATGCA_negctrl_site381]", "gcPBM binding intensity (ln)": 8.93}
{"sequence": "ATAATATGAAATATAACACACATATATAAAAACATT [CACACA_site866]", "gcPBM binding intensity (ln)": 9.72}
{"sequence": "CTTACCAAAAAACACACACACACAAAATATATAAAT [CACACA_site1870]", "gcPBM binding intensity (ln)": 10.3}
{"sequence": "TAAGAAATAAATAGTACACACATAGACACACGCACA [CACACA_site6821]", "gcPBM binding intensity (ln)": 9.92}
{"sequence": "ATAATATATATATTTTGTACACATGAAAAGGAGGAT [XGTACX_site5034]", "gcPBM binding intensity (ln)": 9.52}
{"sequence": "TATATAAAGAAACACACACACACCTTATAATTATTA [CACACA_site4062]", "gcPBM binding intensity (ln)": 10}
{"sequence": "CACTAAAATGGACACACACACACACCGATATATATA [CACACA_site6139]", "gcPBM binding intensity (ln)": 10.2}
{"sequence": "GTTACACCAACAAACACACACACACCGACACCCAAA [CACACA_site5361]", "gcPBM binding intensity (ln)": 10.1}
